Hits are enriched below; roughly 2.2% of the tested compounds scored in any of these assays.
MEKK2mut PB1 HTS – MEK5 binding signal on mutant MEKK2 PB1, primary screen, biochemical, multiplex bead flow cytometry, Alexa488-MEK5; Alexa488-MEK5 binding to MEKK2 mutant; percent response, % at 10 µM; 0.35% of 290,000 active; AID 1530, 2009; in the data active = percent response above about 24%, passing the limit was not always enough
MEKK3 PB1 HTS – modulators of MEKK3-MEK5 PB1 binding, primary screen, biochemical, wildtype MEKK3, multiplex bead flow cytometry, Alexa488-MEK5; Mitogen-activated protein kinase kinase kinase 3 (Homo sapiens), Q99759; bead-based flow cytometry, Alexa488-MEK5 binding to MEKK3; actives lie on both sides; 0 = blocked by unlabeled MEK5, 100 = vehicle; binding response (% of control), % at 10 µM; 1.4% of 290,000 active; AID 1529, 2009;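 active = binding response more than 3 SD above or below the average of its plate-row segment, actives on both sides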;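 note: Alexa488 bead fluorescence after subtracting the streptavidin-only scavenger bead signal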
Target sequence (Q99759 whole entry, looked up): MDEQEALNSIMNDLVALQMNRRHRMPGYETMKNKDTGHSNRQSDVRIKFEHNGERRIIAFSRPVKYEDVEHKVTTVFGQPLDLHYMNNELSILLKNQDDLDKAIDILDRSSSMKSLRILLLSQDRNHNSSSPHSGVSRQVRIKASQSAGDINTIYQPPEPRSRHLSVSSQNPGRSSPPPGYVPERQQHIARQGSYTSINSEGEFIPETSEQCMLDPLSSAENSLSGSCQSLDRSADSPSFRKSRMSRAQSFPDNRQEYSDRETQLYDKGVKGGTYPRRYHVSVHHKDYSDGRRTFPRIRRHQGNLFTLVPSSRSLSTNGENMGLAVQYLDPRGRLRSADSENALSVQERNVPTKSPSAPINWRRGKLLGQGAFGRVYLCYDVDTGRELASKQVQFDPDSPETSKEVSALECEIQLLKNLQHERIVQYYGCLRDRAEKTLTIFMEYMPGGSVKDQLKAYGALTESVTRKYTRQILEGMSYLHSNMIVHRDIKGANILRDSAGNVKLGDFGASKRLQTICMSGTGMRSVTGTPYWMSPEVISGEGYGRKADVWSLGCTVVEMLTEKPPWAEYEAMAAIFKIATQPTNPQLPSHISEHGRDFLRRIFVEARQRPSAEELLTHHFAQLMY
VLA-4 inh – inhibition in human VLA-4 binding assay, primary screen, VLA-4 allosteric modulator project, MLPCN library, flow cytometry, VLA-4 expressing cells | AID 2557, 2010 | 0.2% of 330,000 active | ligand binding flow cytometry | inhibition, % (about 7 µM as worked out from the volumes in the protocol) | Integrin alpha-4 (Homo sapiens), P13612; in the data active = inhibition above about 50%
MEKK2 WT-MEK5 – modulators of MEK5 binding to wildtype MEKK2, primary screen, biochemical, multiplex bead flow cytometry, Alexa488-MEK5; 1.1% of 290,000 active; Mitogen-activated protein kinase kinase kinase 2 (Homo sapiens), Q9Y2U5; Alexa488-MEK5 binding to MEKK2 WT; actives lie on both sides; binding response (% of control), % at 10 µM; in the data active = binding response below about 67% or above about 130%
A number is an active result; - = inactive; . = no result given; [ ] = another dose, or the depositor's remark.

SMILES | MEKK2mut PB1 HTS | MEKK3 PB1 HTS | VLA-4 inh | MEKK2 WT-MEK5
N#CCCCN1C(=O)C(=C(C#N)C#N)c2ccccc21 | - | - | - | -
CC(=O)Nc1ccc(NC(=O)c2c(-c3ccccc3Cl)noc2C)c(C)c1 | - | - | - | -
Cc1ccc(OCc2cc(C(=O)N(C)Cc3cc(C4CC4)n[nH]3)no2)cc1C | - | - | - | -
COc1ccc(OCC(=O)N(Cc2ccco2)C2CCS(=O)(=O)C2)cc1 (configuration not stated) | - | - | - | -
CCN(CC)CCN(C(=O)c1cc2ccccc2cc1OC)c1nc2ccc(OC)cc2s1 | 26.0 | - | - | 148.0
CCn1c(C)c(C)c2cc(C(=O)NCCN3CCCCCC3)ccc21 | - | - | - | 145
O=Cc1c(C(=O)O)n(CC(=O)O)c2ccccc12 | - | 134 | - | -
CCOC(=O)C1CCCN(S(=O)(=O)c2ccc(Cl)nc2)C1 (configuration not stated) | . | . | - | .
OCCc1c[nH]c2ccc(OCc3ccccc3)cc12 | - | - | - | -
CC(=O)Nc1ccc(SCC(=O)Nc2ccccc2N2CCOCC2)cc1 | . | . | - | .
Cc1ccccc1NC(=O)C1CCC(C)(C(=O)O)C1(C)C (configuration not stated) | - | - | - | -
CC(Sc1ccc([N+](=O)[O-])cn1)C(=O)Nc1nccs1 (configuration not stated) | - | - | - | 157
CCN(CC)CCNC(=O)c1[nH]c2ccc(OCc3ccccc3)cc2c1C | - | - | - | 184.0
O/C(=C\c1nc2ccccc2nc1/C=C(\O)c1ccccc1)c1ccccc1 | - | - | - | 20.0
O=[N+]([O-])c1ccc(/C=C/c2ccncc2)cc1 | - | - | - | -2.0[inhibitor]
CCN(CC)CCCNC(=O)c1cc2c(-c3cccc(OC)c3)nn(C)c2s1 | - | - | - | -
O=C(Nc1ccc2nc(N3CCOCC3)sc2c1)c1ccc(F)cc1 | . | . | - | .
CCN(CC)CCN(C(=O)c1cc2ccccc2cc1OC)c1nc2ccc(F)cc2s1 | - | - | - | 140.0
O=c1cc(CSc2ccc(Cl)cc2)nc(-c2ccncc2)[nH]1 | - | - | - | -
Cc1ccc(S(=O)(=O)N2[C@@H](c3ccc(Cl)c(Cl)c3)C(C(=O)O)=C[C@H]2CC2CCCC2)cc1 | . | . | - | .
O=C(Nc1ccccc1C(=O)NCCCN1CCOCC1)c1ccc(F)cc1 | - | 1.0[inhibitor] | - | -2.0[inhibitor]
O=c1oc2ccccc2nc1/C=C(\O)c1ccccc1 | - | - | - | -
CSCC(O)Cn1ncc2ccccc2c1=O (configuration not stated) | - | - | - | -
COc1ccc(C(=O)c2c[nH]cc2-c2ccccc2)cc1 | - | - | - | -
CCN1/C(=C\C=C2\C(=O)N(c3ccccc3)C(=S)N2C)Sc2ccccc21 | - | 75.0[inhibitor] | . | 44.0[inhibitor]
SMILES | MEKK2mut PB1 HTS | MEKK3 PB1 HTS | VLA-4 inh | MEKK2 WT-MEK5
O=C(N/N=C/c1cccs1)c1cccc(NC(=O)c2ccc(Cl)cc2)c1 | - | 132 | - | -
CC(C)CN1C(=O)/C(=C/c2c(N3CCc4ccccc4C3)nc3ccccn3c2=O)SC1=S | 77.0 | 22.0[inhibitor] | . | .
COc1c(/C=N/NC(=O)c2ccncc2)c(CCN(C)C(C)=O)cc2c1OCO2 | - | - | - | -
O=C(NCC1CCN(Cc2ccc(Cl)cc2)CC1)C1CCCN(c2ncnc3c2nc2n3CCCCC2)C1 (configuration not stated) | 25 | - | - | -
Cc1ccc(NC(=S)N(CCCN2CCCC2)Cc2cccn2Cc2ccc(Cl)cc2)cc1C | 74.0 | - | - | 228.0
CCOc1ccc(CN(C)CC(O)COC(c2ccc(OC)cc2)c2ccc(OC)cc2)cc1 (configuration not stated) | 35.0 | - | - | 180.0
CCOC(=O)[C@@H]1[C@H]2COc3cc(OC)ccc3[C@@H]2N2C(=O)N(c3ccc(F)cc3)C(=O)[C@@]12C | . | . | - | .
O=C(CCNc1ccc(Cc2ccncc2)cc1)c1ccc([N+](=O)[O-])cc1 | - | - | - | -
COc1ccc(C(=O)N2CCCCCC2)cc1S(=O)(=O)N1CCOCC1 | - | - | - | -
COc1cccc(/C=C/c2nc3c(cnn3-c3ccccc3)c(=O)[nH]2)c1 | 93 | - | - | .
O=C1Nc2cc(C(=O)NCCN3CCCCCC3)ccc2S/C1=C\c1ccccc1 | 43 | - | - | 219
OCCC1CN(Cc2ccc3nsnc3c2)CCN1CCc1ccccc1 (configuration not stated) | - | - | - | -
N#Cc1ccc(CN2CCN(CC(=O)NCCc3ccc(Cl)cc3Cl)CC2)cc1 | 28.0 | - | - | 151.0
O=C1NC(c2cccc(Br)c2)=N/C1=C\c1ccco1 | - | - | - | -
COc1cc(NC(=O)CCC(=O)c2cccs2)cc(OC)c1 | - | - | - | -
Cc1cc(-c2csc(N)n2)c(C)n1CCC(C)C | - | - | - | 59.0
OC(COc1ccc(CNCCc2ccc(C(F)(F)F)cc2)cc1)CN1CCCCC1 (configuration not stated) | - | - | - | 150
C=CCSc1nnc(NC(=O)c2cn(CC)c3nc(C)ccc3c2=O)s1 | - | - | - | -
Oc1ccc(Cl)cc1C1=NNC(c2ccc(Cl)cc2)C1 (configuration not stated) | - | 135 | - | -
COc1ccc(-c2csc(NC3CCCCC3)n2)c(OC)c1 | - | - | - | -4.0[inhibitor]
Cc1cc(=O)oc2cc(OC(C)C(=O)Nc3ccc(N4CCCCC4)cc3)ccc12 (configuration not stated) | - | - | - | -1.0
CCOC(=O)C(NC(=O)Nc1ccc(F)cc1F)(Oc1ccccc1)C(F)(F)F (configuration not stated) | - | - | - | -
Cc1c(C)n(C)c2ccc(C(=O)NCCCN(C)C3CCCCC3)cc12 | - | - | - | 145.0
OC(CNCCc1ccc(C(F)(F)F)cc1)COc1cccc2ccccc12 (configuration not stated) | - | - | - | 156
Cc1c(OCC(=O)N[C@@H](Cc2ccccc2)C(=O)O)ccc2c1oc(=O)c1ccccc12 | - | - | - | -
SMILES | MEKK2mut PB1 HTS | MEKK3 PB1 HTS | VLA-4 inh | MEKK2 WT-MEK5
CCCCc1ccc(/C=C(\C#N)C(N)=S)s1 | - | - | . | 5.0
CCC(C)[C@H]1COCCS(=O)(=O)N1Cc1ccc(Cl)cc1Cl (some centres not stated) | - | - | - | -
CCN(CC)c1ccc(/C=C/c2cccc[n+]2C)c(OC)c1 | - | - | . | 12
Cc1occc1-c1nnc(SCC(N)=O)o1 | - | - | - | -
CCC(OC(=O)c1ccco1)C(=O)NC1CCCC1 (configuration not stated) | - | - | - | -
COc1cccc(/C=C2/Sc3ccc(C(=O)NCCN4CCCCCC4)cc3NC2=O)c1 | 71 | - | - | 280
NS(=O)(=O)c1c(Sc2ccccc2C(=O)O)ccc2ccccc12 | - | - | - | -
c1nc(NCCN2CCOCC2)c2sc3nc(N4CCOCC4)c4c(c3c2n1)CCC4 | - | - | - | -
